Many of the other results were omitted from the sample, so hits are more common in it than they were.
NS1 function inh = qHTS Assay for Inhibitors of Influenza NS1 Protein Function | Potency, µM (doses to about 46.1 µM), without a hit: at the top dose activity, positive = more growth | 0.4% of 270,000 active; calls by dose curve; note: potency is the fitted concentration of half-maximal effect; actives are rising curves; nearly all actives have a fitted effect of over 50% in size
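In this qHTS, NS1 from influenza A is expressed in budding yeast, where it slows growth. Cells are switched from glucose to 2% galactose medium (pH 6.0, -URA), treated with compound, and growth recovery is read at OD600.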
Cruzain Triton = qHTS Assay for Promiscuous and Specific Inhibitors of Cruzain (with detergent) | Cruzipain (Trypanosoma cruzi), P25779 | purified cruzain, Z-FR-AMC fluorescence, 0.01% Triton | Potency, µM, without a hit: max response, negative = inhibition, usual class: inhibitors | 0.43% of 200,000 active;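 note: potency is the fitted concentration of half-maximal effect; plate controls were neutral wells for no effect and buffer without enzyme for full effect; nearly all actives have a fitted effect of over 40% in size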
Target sequence (P25779 123-467 limits assumed): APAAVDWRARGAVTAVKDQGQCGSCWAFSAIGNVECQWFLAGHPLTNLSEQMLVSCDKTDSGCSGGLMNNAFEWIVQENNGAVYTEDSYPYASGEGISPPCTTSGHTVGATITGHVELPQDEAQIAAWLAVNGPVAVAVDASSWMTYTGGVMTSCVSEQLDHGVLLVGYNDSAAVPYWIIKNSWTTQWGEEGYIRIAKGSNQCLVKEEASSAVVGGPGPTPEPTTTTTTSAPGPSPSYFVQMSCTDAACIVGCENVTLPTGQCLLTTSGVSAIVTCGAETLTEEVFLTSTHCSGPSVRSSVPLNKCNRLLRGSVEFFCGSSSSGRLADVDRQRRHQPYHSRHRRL
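Z-FR-AMC hydrolysis (2 uM substrate) by cruzain (1.5 nM) monitored kinetically at ex 360/em 450 nm after 15 min room-temperature compound exposure; 0.01% Triton X-100, pH 5.5, 5 mM DTT.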
Cruzain noTriton = qHTS Assay for Promiscuous and Specific Inhibitors of Cruzain (without detergent); 2.3% of 200,000 active; purified cruzain, Z-FR-AMC fluorescence, no detergent; Cruzipain (Trypanosoma cruzi), P25779; Potency, µM, without a hit: max response, negative = inhibition, actives largely listed as inhibitors;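 note: potency is the fitted concentration of half-maximal effect; plate controls were enzyme without inhibitor for no effect and buffer without enzyme for full effect; nearly all actives have a fitted effect of over 40% in size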
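Detergent-free condition (0.00005% Triton X-100) in acetate buffer pH 5.5 with DTT. 1.5 nM enzyme and compound were pre-mixed 15 min, then 2 uM Z-FR-AMC substrate added; reaction progress from fluorescence change between first and third reads (60 s).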
Flu NS1 inh = Assay for Inhibitors of Influenza NS1 Protein Function: Hit Validation; shares compounds with NS1 function inh; influenza NS1 function cell assay, 15-point titration; activity change, negative = inhibition, % at 32.9 µM; 1,400 tested, under 10 active; AID 492980, 2010; calls by dose curve; note: 0% is about no effect
Flu PR8 replic = Assay for Inhibitors of Influenza NS1 Protein Function: Influenza virus replication assay in MDCK cells infected with virus A/PR/8/34. AID 504647, 2011. shares compounds with NS1 function inh. 30% of 95 active. virus titer (log TCID50), log10 TCID50 at 5 µM. MDCK infected influenza A/PR/8/34, virus titer TCID50; active compounds read low; call rule not given here
An asterisk follows results filed as active; u = inconclusive; x = no result shown. Unless noted, calls come from the whole dose curve; as a rule, active = well fitted curve in the direction sought with a large enough effect; inconclusive = small, poorly fitted or top-dose-only effect, or another doubt; inactive = no such curve, though single readings can be large; an effect the other way counts as inactive or inconclusive.

SMILES | NS1 function inh | Cruzain Triton | Cruzain noTriton | Flu NS1 inh | others
COc1ccc(/C=C(\NC(=O)c2ccccc2)C(=O)N/N=C/c2cccnc2)cc1 | -9% | x | x | x
Nc1nc(SCC(=O)N2CCCCC2)[nH]c(=O)c1NC(=O)c1cccs1 | -35% | x | x | x
Cc1ccc(C(=O)N/C(=C\c2cccs2)C(=O)NCCc2c[nH]c3ccccc23)cc1 | 9% | -9% | 11% | x
Cc1cc(C)c2c(NC(=O)c3ccccc3Cl)c(C(=O)NCc3ccc(Cl)cc3)sc2n1 | x | -1% | -11% | x
COc1cc(CNc2ccc(CNc3ncn[nH]3)cc2)ccc1OCc1ccccc1 | u | -3% | 5% | 3
CC(=O)c1ccc(N2CCN(C(=O)c3cc(-c4ccc5c(c4)OCO5)nc4ccccc34)CC2)cc1 | 13µM* | -14% | u | 3 | Flu PR8 replic=8
CC(=O)Nc1nnc(SCC(=O)c2ccc3c(c2)Cc2ccccc2-3)s1 | 9% | 0% | 12% | x
Cc1ccc(C)c(NC(=O)NCc2ccc3c(c2)CCN3C(=O)c2ccccc2)c1 | x | -1% | 9% | x
Cc1ccc(S(=O)(=O)Nc2cccc(C(=O)Nc3cc(C)ccn3)c2)cc1 | 6% | -1% | 4% | x
Cc1cc2cc(CNC(=O)c3ccc(S(=O)(=O)N4CCCC4)cc3)ccc2n1C | 10µM* | 3% | u | 18
CCOc1cc(/C=N/Nc2nc(-c3cccc(S(=O)(=O)N4CCCC4)c3)cs2)ccc1O | 10µM* | -12% | 16µM* | 19
COc1ccc(C)cc1S(=O)(=O)N1CCN(C(=O)c2ncoc2-c2ccccc2C)CC1 | u | x | x | -20
CCCn1c(CCNc2nc(-c3ccc(Cl)c([N+](=O)[O-])c3)cs2)nc2cc(Cl)c(Cl)cc21 | 8.9µM* | x | x | 37 | Flu PR8 replic=8
O=C(NNC(=O)c1ccc(Cl)c([N+](=O)[O-])c1)c1ccncc1 | -7% | x | x | x
COc1ccccc1CN1CC2(CCN(C(=O)c3cc(C(F)(F)F)cc(C(F)(F)F)c3)CC2)C1 | x | 2% | -5% | x
COc1ccc(C2=NC(c3ccccc3)=Nc3ccc(C)cc3N2)cc1 | x | -3% | u | x
CCN(CC)c1nc(N)n(CCSC(=S)N(C)C)c(=O)n1 | u | x | x | 3
CN(C)S(=O)(=O)c1cccc(NC(=O)CSc2nc3ccccc3n2-c2ccccc2)c1 | -16% | -4% | -21% | x
Cn1nc(C(F)(F)F)c(CN2CC(C)(C)C2=O)c1N1CCOCC1 | -3% | x | x | x
O=C(CSc1nc(O)c(Cc2ccccc2)c(=O)[nH]1)N1CCOCC1 | u | x | x | 14 | Flu PR8 replic=8.5
O=C(c1nc2ccccn2c1CNCCCn1ncc2ccccc21)N1CCOCC1 | -2% | x | x | x
COC(=O)C1CCCN1C(=O)c1cccs1 (stereo unspecified) | 6% | 2% | -4% | x
CCOC(=O)c1cnn(-c2nc(C)nc3sc4c(c23)CCC4)c1N | -9% | 4% | u | x
COc1cc(C(=O)OCCCOC(=O)c2cc(OC)c(OC)c(OC)c2)cc(OC)c1OC | -36% | x | x | x
COc1cccc(NS(=O)(=O)c2ccc3c(c2)C2C=CCC2C(c2ccc(C(=O)O)cc2)N3)c1 (stereo unspecified) | 10µM* | u | u | 9
SMILES | NS1 function inh | Cruzain Triton | Cruzain noTriton | Flu NS1 inh | others
C[C@H](NC(=O)OC(C)(C)C)c1nnc(SCc2c(F)cccc2Cl)o1 | x | -2% | -5% | x
CC/C(=N\NC(=O)c1ccc(CN(C)S(=O)(=O)c2ccc(C)cc2)cc1)c1ccc(OC(F)F)cc1 | u | 1% | 2% | 14
CCOC(=O)Nc1ccc2c(CN3CCN(S(=O)(=O)c4ccccc4)CC3)cc(=O)oc2c1 | 8.9µM* | -1% | 13µM* | 4
CC1CCCCN1CCCNC(=O)Cn1ncc2c3ccccc3n(Cc3ccccc3F)c2c1=O (stereo unspecified) | x | -2% | u | x
CC(=O)c1c(C)[nH]c(C(=O)COc2ccc(C#N)cc2)c1C | -13% | 2% | -21% | x
N=c1c(C(=O)NCc2ccco2)cc2c(=O)n3ccccc3nc2n1Cc1ccc(Cl)cc1 | 7.9µM* | -5% | -28% | -27
CCc1ccccc1OCCCOc1ccc(OC)cc1 | 2.8µM* | 1% | -6% | -38 | Flu PR8 replic=8
S=C(Nc1ccc(Oc2ccccc2)cc1)NC1CCCCCC1 | -25% | -5% | 5% | x
CCOC(=O)N1CCN(c2c(NCCCN(CC)Cc3ccccc3)c(=O)c2=O)CC1 | 1µM* | -1% | 1% | -12
COC(=O)c1c(NC(=S)NNS(=O)(=O)c2ccc(OC)cc2OC)sc2c1CCCCCC2 | -4% | x | x | x
CCN1CCCC1CNC(=O)Cn1cccc1C(=O)c1ccccc1 (stereo unspecified) | 2% | -1% | -2% | x
C=CCNc1nc(-c2sc(NC(=O)CC)nc2C)cs1 | -36% | -10% | u | x
Cc1nn(-c2cc(N3CCOCC3)ccc2[N+](=O)[O-])c(=O)c2ccccc12 | -1% | -10% | 8% | x
Cc1ccsc1/C=N/Nc1ncc(Cl)cc1Cl | -78% | -5% | u | x
COc1ccccc1N1CCN(C(=O)C2CCCN(S(=O)(=O)c3ccc4c(c3)CCCN4C(C)=O)C2)CC1 (stereo unspecified) | u | -1% | u | -20
CCc1ccc(Nc2sc(C(=O)c3ccccc3)c(N)c2S(C)(=O)=O)cc1 | x | -10% | -8% | x
COc1ccc(S(=O)(=O)N(C)c2ccc(C(=O)NCc3ccccn3)cc2)cc1 | 1% | x | x | x
CCOC(=O)c1ccc(NC(=O)CSc2nnc(CCc3ccc(C)o3)n2-c2ccccc2)cc1 | 1.4µM* | -2% | 29% | -20 | Flu PR8 replic=7.7
COc1ccccc1-n1c(SCC(=O)N2CCCC2)nc2cccnc21 | 2µM* | 6% | 3% | -4
Cc1ccc(C(=O)N/N=C/c2cc(C)n(-c3ccc(Br)cc3)c2C)cc1[N+](=O)[O-] | 10µM* | 2% | 20µM* | -19 | Flu PR8 replic=8.3
CN1CCN(CCCNC(=O)c2ccc3c(c2)N(Cc2ccc(F)cc2)CCS3)CC1 | 2.8µM* | x | x | -5
CCN(CC)C(=O)CSC1=Nc2ccccc2C2=NC(c3ccccc3)C(=O)N12 (stereo unspecified) | 2.8µM* | -5% | -4% | -1
Cc1onc(-c2ccccc2Cl)c1C(=O)Nc1nnc(-c2cccc([N+](=O)[O-])c2)s1 | 10µM* | 4% | -15% | -1
COC(=O)CCNC(=O)N1CCN(c2nnc(C)c3c(C)n(-c4ccccc4)nc23)CC1 | x | -3% | -4% | x
CCOC(=O)c1ccc(-n2ccnc2)c(NC(=O)c2ccc(Cl)cc2)c1 | 4% | -2% | 26% | x
O=C(O)CC/C(=N\NC(=O)CNC(=O)c1ccc(F)cc1)c1ccccc1 | 3% | x | x | x
O=C(/C=C/c1ccc(Cl)cc1Cl)NC(=S)Nc1ccc(CN2CCOCC2)cc1 | u | 2% | u | 25
O=C(NCCc1ccc(Cl)cc1)c1ccc2c(c1)N(Cc1ccccc1)CCS2 | x | -5% | -24% | x
CCOC(=O)CN1CC23C=CC(O2)C(C(=O)Nc2cc(OC)ccc2OC)C3C1=O (stereo unspecified) | 8% | 0% | -1% | x

Source: PubChem (National Center for Advancing Translational Sciences (NCATS))
